Results published in PubChem BioAssay AID1962 (The Scripps Research Institute Molecular Screening Center, 2009).
About 2,500 (0.83%) of roughly 300,000 compounds were called active.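 Rule for the calls: active = inhibition above the mean of all tested compounds plus 3 SD, set per screening campaign (cut at about 24% in these data); inactive = the rest.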 The entries come from a sample that favours actives as a whole.

Tested on: tRNA 2'-phosphotransferase TPT1 (Candida albicans SC5314)
Assay: tRNA 2'-phosphotransferase blockers, C. albicans – biochemical, fluorescence polarization, primary screen (AID 1962);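 note: plate controls were DMSO alone for no effect and ferristatin control at 100 nM for full effect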
Conditions: recombinant caTPT1, FP RNA substrate dephosphorylation; at 5 µM; active compounds read high

Row | Compound | inhibition
1 | COc1ccc(CN(C)C(=S)Nc2ccc(Cl)cc2Cl)cc1 | -3.43% (inactive)
2 | CN(C)/C=C1/Nc2ccccc2C1=O | -4.8% (inactive)
3 | O=C(c1c(F)cccc1Cl)N1CCN(c2ccccn2)CC1 | 0.41% (inactive)
4 | CCC1C/C(=C/c2cccs2)C(=O)/C(=C/c2cccs2)C1 (stereo not given) | 14.5% (inactive)
5 | CC1CCC(CN2CCN=C2N(C)C)CC1 (stereo not given) | -1.25% (inactive)
6 | COc1ccc(CCNS(=O)(=O)c2cccc3cccnc23)cc1OC | 1.77% (inactive)
7 | Cc1cc(N=CC2=C(O)CCCC2=O)no1 | -5.36% (inactive)
8 | Cc1c(C(=O)N2CCCc3ccccc32)sc2nc(-c3ccccc3)cn12 | -1.15% (inactive)
9 | N#C/C(=C/c1ccc(N2CCCCC2)o1)C(=O)NCCc1c[nH]c2ccccc12 | 178% (active)
10 | Cc1ccc(N2NC(=O)/C(=C/C=C/c3ccco3)C2=O)cc1C | 4.93% (inactive)
11 | CC(=O)c1cc(NC(=O)c2ccccc2)c(=O)oc1/C=C/N(C)C | 110% (active)
12 | COc1ccc(Nc2ccc([N+](=O)[O-])cn2)cn1 | -14.7% (inactive)
13 | CC(NC(=O)CC1SC(N)=NC1=O)c1ccccc1 (stereo not given) | 2.18% (inactive)
14 | Cc1ccc(N2CCN(c3ccc([N+](=O)[O-])cn3)CC2)c(C)c1 | -2.01% (inactive)
15 | CCCc1nc2c(C)cc(-c3nc4ccccc4n3C)cc2n1Cc1ccc(-c2ccccc2C(=O)O)cc1 | 1.15% (inactive)
16 | C#CCOCCOCCOCCNc1nc(N2CCN(C(=O)[C@H](CCCCN)n3cc(CCC(=O)O)nn3)CC2)nc(N2CCN(C(=O)[C@H](CCCCN)n3cc(CC(C)O)nn3)CC2)n1 (stereo not given in full) | -2.04% (inactive)
17 | CCc1nn(CCCC(=O)NC(C)c2ccccc2)c(=O)c2cc3occc3n12 (stereo not given) | -2.3% (inactive)
18 | Cc1c(Cl)c([N+](=O)[O-])nn1Cc1ccc(C(=O)N/N=C\c2cc(Cl)ccc2O)o1 | 1.45% (inactive)
19 | O=C(/C(=C/c1cccc(Cl)c1)c1nc2ccccc2[nH]1)c1ccccc1 | 6.55% (inactive)
20 | COc1ccc(/C=C2\SC(=O)N(CCC(=O)NC3CCS(=O)(=O)C3)C2=O)cc1 (stereo not given) | -0.19% (inactive)
21 | NS(=O)(=O)c1ccc(NC(=S)NNC(=O)c2cccs2)cc1 | -0.11% (inactive)
22 | CCC(=O)N1c2ccc(S(=O)(=O)NCc3ccco3)cc2CC1C (stereo not given) | -4.88% (inactive)
23 | CNc1nc2c(C)cccn2c(=O)c1C=Nc1ccc(OC)cc1 | 1.1% (inactive)

Row | Compound | inhibition
24 | COc1ccc(S(=O)(=O)NCC2CCCN(C(=O)c3occc3C)C2)cc1 (stereo not given) | -4.48% (inactive)
25 | COc1cc(/C=N/Nc2nc3ccccc3s2)ccc1O | -1.42% (inactive)
26 | Cc1cs/c(=N\N=C\c2ccc(O)cc2)n1Cc1ccco1 | 2.86% (inactive)
27 | COc1ccc(CNC(=O)CCN2C(=O)c3ccccc3C2=O)cc1 | -3.69% (inactive)
28 | COc1ccc2c(c1)[C@H]1[C@H](CO2)[C@H](c2ccccc2)[C@]2(C)C(=O)Nc3cc(F)c(F)cc3C(=O)N12 | -1.54% (inactive)
29 | O=C(N/N=C/c1ccc([N+](=O)[O-])cc1)c1c[nH]c2ccccc12 | 1.12% (inactive)
30 | CC[C@H]1CN2CCc3cc(OC)c(OC)cc3[C@@H]2C[C@@H]1C[C@H]1NCCc2cc(OC)c(OC)cc21 | 3.04% (inactive)
31 | CCC(C)(C)c1ccc(Oc2ccc(NC(=O)COC(=O)C3=COCCO3)cc2)cc1 | 0.08% (inactive)
32 | O=S(=O)(c1cccc(-c2nnc(SC(F)F)n2-c2ccccc2)c1)N1CCCCC1 | -5.49% (inactive)
33 | Cc1ccc(-n2c(C)cc(/C=N/Nc3ccc([N+](=O)[O-])cn3)c2C)c(C)c1 | 66.7% (active)
34 | Cc1nn(C(C)CC(=O)O)c(C)c1C (stereo not given) | 0.87% (inactive)
35 | Cc1c(C)c2ccc(OCC(=O)N3CCC(C(=O)O)CC3)c(C)c2oc1=O | -2.74% (inactive)
36 | Nn1c(SCC(=O)Nc2nccs2)nncc1=O | 0.93% (inactive)
37 | Cc1ccccc1OCCOc1ccc([N+](=O)[O-])cc1/C=N/n1cnnc1 | 2.12% (inactive)
38 | COc1ccc(C(=O)Nc2sc(C)c(C)c2CN2CCOCC2)cc1 | 2.12% (inactive)
39 | Cn1cc(CN2CCCCC2c2ccccn2)c(-c2ccc3c(c2)OCCO3)n1 (stereo not given) | -1.42% (inactive)
40 | S=C(NC1CCCCC1)NN1CCOCC1 | -1.16% (inactive)
41 | Cc1cc(C)nc(N/N=C/c2ccncc2)n1 | 3.38% (inactive)
42 | COc1ccccc1C(=O)NCCC(=O)NCC(c1ccco1)N1CCCCC1 (stereo not given) | 1.82% (inactive)
43 | O=C1NN(c2ccccc2)C(=O)/C1=C/c1ccc(-c2cccc(C(=O)O)c2)o1 | -6.86% (inactive)
44 | O=C(Cc1nc2ccccc2[nH]c1=O)c1ccc(Cl)cc1 | 52.4% (active)
45 | COc1ccc(-c2nn(-c3ccccc3)cc2/C=C2/SC(=S)N(CCCC(=O)O)C2=O)c(C)c1 | 1.54% (inactive)
46 | Nc1nonc1-n1nnc(C(=O)N/N=C/c2cc(Br)ccc2O)c1CSC1=NCCS1 | 24.7% (active)

Row | Compound | inhibition
47 | O=C(Nc1ccc2c(c1)CCC2)c1ccc(Br)s1 | -6.11% (inactive)
48 | CC(C)(C)C(=O)Nc1ccc(C(=O)N/N=C/c2ccccc2OC(=O)c2ccc(Cl)cc2Cl)cc1 | -2.72% (inactive)
49 | CCC(=C/c1sc2ccc3ccccc3c2[n+]1C)/C=C1\Sc2ccc3ccccc3c2N1C | 92% (active)
50 | COc1cccc(C2CC(c3cccs3)=NN2C(=O)CSC2=NCCS2)c1OC (stereo not given) | -2.93% (inactive)
51 | Cc1nn(-c2ccccc2)c(C)c1NC(=O)COc1ccc(Cl)cc1Cl | -4.09% (inactive)
52 | CN1/C(=c2/s/c(=C3/C(=O)N(c4ccccc4)NC3=Nc3ccccc3)n(C)c2=O)C(C)(C)c2ccccc21 | 128% (active)
53 | CN(C)CCCn1c(N)c(C#N)c2nc(C#N)c(C#N)nc21 | 75.1% (active)
54 | O=C(O)c1ccc(N/N=C/c2ccc3ncccc3c2)cc1 | -4.36% (inactive)
55 | O=S(=O)(c1ccc(F)cc1)N1CCN(C(=S)NCc2ccco2)CC1 | 1.64% (inactive)
56 | CCCCn1c(=O)c(C(C)=O)c(O)c2ccccc21 | 3.63% (inactive)
57 | COc1ccc(CC2c3cc(OC)c(OC)cc3CC[N+]2(C)CCC(=O)OCCCCCOC(=O)CC[N+]2(C)CCc3cc(OC)c(OC)cc3C2Cc2ccc(OC)c(OC)c2)cc1OC (stereo not given) | 0% (inactive)
58 | Cc1ccc(C(=O)NCC(=O)OCC(=O)Nc2cccc(S(=O)(=O)N3CCCC3)c2)cc1C | -0.56% (inactive)
59 | CC(=O)c1sc(N/N=C\c2ccc(C)cc2)nc1C | 17.2% (inactive)
60 | O=[N+]([O-])c1ccc(N/N=C/c2ccccc2)cc1 | 28.2% (active)
61 | Cc1cc(-c2ccc(S(=O)(=O)N3CCc4ccccc4C3)s2)on1 | -0.99% (inactive)
62 | Cc1c(C)n2c(SCC(=O)N3CCCC3)nnc2[nH]c1=O | 0.57% (inactive)
63 | Cc1ccc(SCc2c(C(=O)N/N=C/c3cccnc3)nnn2-c2nonc2N)cc1 | 0.4% (inactive)
64 | CCCC(=O)Nc1ncnc2c1ncn2[C@@H]1O[C@@H]2OP(=O)(O)OC[C@H]2[C@H]1OC(=O)CCC | -4.36% (inactive)
65 | CCC(c1nnnn1Cc1ccco1)N(Cc1cc2cc(OC)ccc2[nH]c1=O)C1CCCCC1 (stereo not given) | 38.4% (active)
66 | Cc1cc(/C=C2/SC(=O)N(CC(=O)N3CCCC3)C2=O)ccc1N1CCOCC1 | 38.1% (active)
67 | Cc1ccc(Cc2nnc(SCC(=O)Nc3ccccc3C)[nH]c2=O)cc1 | 1.69% (inactive)
68 | Cc1ccc(Sc2ccncc2S(N)(=O)=O)cc1 | 0.2% (inactive)
69 | O=S(=O)(O)Oc1c[nH]c2ccccc12 | 25.4% (active)

Row | Compound | inhibition
70 | CN1C(=O)/C(=C/C=C2\SCCN2C)OC1=S | 124% (active)
71 | Cn1c(-c2ccc(C(F)(F)F)cc2)cc2onc(-c3ccccc3)c2c1=O | 1.56% (inactive)
72 | CC[N+](C)(CC)CCC[n+]1c(-c2ccccc2)c2cc(N)ccc2c2ccc(N)cc21 | -27.7% (inactive)
73 | NNC(=O)c1oc2nc(-c3ccccc3)cc(-c3ccco3)c2c1N | 79.6% (active)
74 | COc1ccc(CCOC(=O)CNC(=O)c2ccc(Cl)cc2Cl)cc1 | -0.14% (inactive)
75 | COc1ccc(Cn2c(=O)cc(C)[nH]c2=S)cc1 | -2.44% (inactive)
76 | COc1ccc(/C=C2\SC(=S)N(CCC(=O)Nc3ccccn3)C2=O)cc1OC | 1.07% (inactive)
77 | CCOC(=O)CNC(=O)/C(=C\c1ccc(F)cc1)NC(=O)c1ccccc1 | -8.38% (inactive)
78 | CC1CCCCC1NC(=O)CSc1nnc(-c2ccncc2)n1CCCN(C)C (stereo not given) | -2.27% (inactive)
79 | Nc1nonc1-n1nnc(C(=O)N/N=C/c2ccccc2O)c1CN1CCCC1 | -0.45% (inactive)
80 | Cc1ccc(Oc2nc3ccccc3n3c(C)nnc23)cc1 | -2.63% (inactive)
81 | Cc1ccc([C@@H]2CC=C(C(=O)O)[C@H](c3cccc(Cl)c3)N2S(=O)(=O)c2ccc(C)cc2)cc1 | -3.07% (inactive)
82 | Cn1cccc1/C=C1\SC(=O)N(CC(=O)Nc2ccc(F)cc2)C1=O | 1.77% (inactive)
83 | CCOc1ccc(CNC(=O)C2CCCN(c3nnc(C)c4c(C)n(-c5ccccc5)nc34)C2)cc1 (stereo not given) | 1.81% (inactive)
84 | CCOc1cc(/C=C2/C(=N)N3OC(C)=CC3=NC2=O)ccc1OC | 6.06% (inactive)
85 | N#C/C(C(=O)N1CCOCC1)=C1/SC(Cc2ccc(F)cc2)C(=O)N1c1ccccc1 (stereo not given) | 19.8% (inactive)
86 | Cc1ccc(C)c2[nH]c(=O)c(CCNC(=O)CC(C)C)cc12 | 51.6% (active)
87 | O=C(Nc1ccccc1N1CCCC1)c1ccc(F)c(S(=O)(=O)N2CCOCC2)c1 | 0.87% (inactive)
88 | O=C1NC(=O)C2C1C(c1ccc([N+](=O)[O-])cc1)=NN2Cc1ccccc1 (stereo not given) | 32.4% (active)
89 | Cc1cccc(NC(=O)c2ccc(COc3ccccc3[N+](=O)[O-])o2)n1 | 31.1% (active)
90 | O=C(Nc1ccccc1Cl)/C(Cl)=C(\Cl)S(=O)c1ccccc1 (stereo not given) | -2.57% (inactive)
